In PubChem BioAssay (NCATS):
Results filed as inconclusive are left out. Calls of active or inactive are those of the source. Unless noted, calls follow the shape of the full dose curve.

Legend:
[1] = target: Phospholipid hydroperoxide glutathione peroxidase GPX4 (Homo sapiens) (UniProt P36969); experiment: Primary qHTS Assay for Inhibitors of Recombinant Selenoprotein Glutathione Peroxidase 4 (GPX4) (AID 1845192; active = well fitted curve in the direction sought with a large enough effect; an effect the other way counts as inactive or inconclusive; also: nearly all actives have a fitted effect of over 65% in size)
How it was run: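 NADPH consumption followed by fluorescence at 340/450 nm, t=0 and after 15 min at room temperature. Reaction started with cumene hydroperoxide (0.5 mM final) after 30 min compound–GPX4 preincubation; final 200 nM GPX4, 100 nM GR, 1 mM GSH, 0.5 mM NADPH.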

[2] = Primary qHTS for inhibitors of SARS-S pseudo-typed particle cell entry (AID 1479145); settings: outcome: dose series up to 57.1 µM unless noted; also: nearly all actives have a fitted effect of over 45% in size; also: potency is read from the fitted curve at half-maximal effect
[3] = Primary qHTS for inhibitors of MERS-S pseudo-typed particle cell entry (AID 1479149); settings: outcome: dose series up to 57.1 µM unless noted; also: nearly all actives have a fitted effect of over 60% in size; also: potency is read from the fitted curve at half-maximal effect
[4] = Primary qHTS for Vero E6 cytotoxicity: counterscreen for inhibitors of SARS-S pseudo-typed particle cell entry (AID 1479150); settings: outcome: dose series up to 57.1 µM unless noted; also: potency is read from the fitted curve at half-maximal effect
[5] = Primary qHTS for Huh7 cytotoxicity: counterscreen for inhibitors of MERS-S pseudotyped particle cell entry (AID 1479147); settings: outcome: dose series up to 57.1 µM unless noted; also: potency is read from the fitted curve at half-maximal effect
[6] = KB-8-5-11 P-gp reporter qHTS against the NCATS DSHEA and TCM libraries (AID 1919977; active = well fitted curve in the direction sought with a large enough effect; an effect the other way counts as inactive or inconclusive)
How it was run: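 CellTiter-Glo luminescence measured viability after ~72 h exposure (37C, 5% CO2) of KB-8-5-11 cervical adenocarcinoma cells overexpressing P-gp. Colchicine was omitted during assay. Substances were tested as titrations.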

[7] = Cytotoxicity counterscreen for inhibitors of SARS-CoV-2 cell entry (AID 1645845); settings: outcome: dose series up to 57.1 µM unless noted; also: nearly all actives have a fitted effect of over 50% in size
How it was run: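 ATP-content luminescence (ATPLite 1step, 15 min RT) read after 48 h compound exposure of Expi293F cells stably expressing human ACE2; normalized to cells-only wells and media-only wells.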

[8] = Confirmatory qHTS to identify inhibitors of SARS-CoV-2 cell entry (AID 1645844); also: potency is read from the fitted curve at half-maximal effect; nearly all actives have a fitted effect of over 45% in size
How it was run: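 Luminescence entry read-out after 48 h: spike-pseudotyped MLV particles (Wuhan-Hu-1, 19-aa C-terminal truncation) added to compound-pretreated (1 h) HEK293-ACE2 cells; Data were normalised to bald PP and spike PP wells.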

[9] = Primary qHTS to identify inhibitors of SARS-CoV-2 cell entry (AID 1645846); settings: SARS-CoV-2 pseudovirus cell entry assay, luminescence; activity change, negative = inhibition: at 57.1 µM (top of the series) unless noted; also: nearly all actives have a fitted effect of over 45% in size; also: potency is read from the fitted curve at half-maximal effect
How it was run: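 Entry measured by luciferase signal 48 h after adding SARS-CoV-2-S pseudotyped MLV particles to HEK293-ACE2 cells preincubated 1 h with compounds. Normalisation: bald particles and spike particles.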

[10] = VSVG counterscreen qHTS to identify inhibitors of SARS-CoV-2 cell entry (AID 1645847); also: potency is read from the fitted curve at half-maximal effect; nearly all actives have a fitted effect of over 65% in size
How it was run: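 Luminescence read after 48 h infection at 37 C with VSV-G-pseudotyped MLV particles, following 1 h compound exposure of Expi293F cells stably expressing human ACE2; scaled between bald particle and VSV-G particle wells.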

[11] = target: Cytochrome P450 2C9 (Homo sapiens) (UniProt P11712); experiment: qHTS Assay for Inhibitors and Substrates of Cytochrome P450 2C9 (AID 883; active = well fitted curve in the direction sought with a large enough effect; an effect the other way counts as inactive or inconclusive; also: potency is read from the fitted curve at half-maximal effect; nearly all actives have a fitted effect of over 60% in size)
How it was run: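 Turnover of Luciferin-H (100uM, KM) by 10nM human CYP2C9 was measured over 60 min at 37C with NADPH regeneration; inhibitors and some substrates reduce luminescence. Data normalized to sulphaphenazole 57uM.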

[12] = target: Cytochrome P450 3A4 (Homo sapiens) (UniProt P08684); experiment: qHTS Assay for Inhibitors and Substrates of Cytochrome P450 3A4 (AID 884; active = well fitted curve in the direction sought with a large enough effect; an effect the other way counts as inactive or inconclusive; also: potency is read from the fitted curve at half-maximal effect; nearly all actives have a fitted effect of over 50% in size)
How it was run: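 Luminescent readout of luciferin produced by CYP3A4 (20 nM) dealkylation of Luciferin-PPXE, 25 uM (its KM). NADPH-driven reaction ran 60 min at RT after 10 min compound preincubation; data scaled to 57 uM ketoconazole as 100% inhibition.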

[13] = target: Cytochrome P450 3A4 (Homo sapiens) (UniProt P08684); experiment: qHTS Assay for Activators of Cytochrome P450 3A4 (AID 885; active = well fitted curve in the direction sought with a large enough effect; an effect the other way counts as inactive or inconclusive; also: nearly all actives have a fitted effect of over 65% in size)
How it was run: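 Human CYP3A4 dealkylates Luciferin-PPXE to luciferin, which luciferase detection converts to light. Substrate was at its KM (25uM), buffer 200mM KPO4, reaction 60 min at RT.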

[14] = target: Cytochrome P450 2D6 (Homo sapiens) (UniProt P10635); experiment: qHTS Assay for Inhibitors and Substrates of Cytochrome P450 2D6 (AID 891; active = well fitted curve in the direction sought with a large enough effect; an effect the other way counts as inactive or inconclusive; also: potency is read from the fitted curve at half-maximal effect; nearly all actives have a fitted effect of over 60% in size)
How it was run: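 Luminescent read-out of luciferin formed by 5 nM human CYP2D6 demethylating 30 uM Luciferin-ME EGE (Km level) over 60 min at room temperature after NADPH regeneration addition. Data normalized to full inhibition by 1.43 uM quinidine.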

[15] = Confirmatory qHTS for VERO E6 Cytotoxicity Assay: Counterscreen for SARS-CoV-2 CPE Assay (AID 1508605); also: nearly all actives have a fitted effect of over 60% in size

Sequence of Phospholipid hydroperoxide glutathione peroxidase GPX4 (Homo sapiens) (P36969 whole entry, looked up): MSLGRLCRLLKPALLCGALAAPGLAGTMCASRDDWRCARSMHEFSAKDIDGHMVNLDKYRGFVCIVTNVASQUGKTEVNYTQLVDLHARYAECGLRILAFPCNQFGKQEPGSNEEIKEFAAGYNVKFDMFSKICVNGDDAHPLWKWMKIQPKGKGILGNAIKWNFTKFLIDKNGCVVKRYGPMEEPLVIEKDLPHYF
Sequence of Cytochrome P450 3A4 (Homo sapiens) (P08684 whole entry, looked up): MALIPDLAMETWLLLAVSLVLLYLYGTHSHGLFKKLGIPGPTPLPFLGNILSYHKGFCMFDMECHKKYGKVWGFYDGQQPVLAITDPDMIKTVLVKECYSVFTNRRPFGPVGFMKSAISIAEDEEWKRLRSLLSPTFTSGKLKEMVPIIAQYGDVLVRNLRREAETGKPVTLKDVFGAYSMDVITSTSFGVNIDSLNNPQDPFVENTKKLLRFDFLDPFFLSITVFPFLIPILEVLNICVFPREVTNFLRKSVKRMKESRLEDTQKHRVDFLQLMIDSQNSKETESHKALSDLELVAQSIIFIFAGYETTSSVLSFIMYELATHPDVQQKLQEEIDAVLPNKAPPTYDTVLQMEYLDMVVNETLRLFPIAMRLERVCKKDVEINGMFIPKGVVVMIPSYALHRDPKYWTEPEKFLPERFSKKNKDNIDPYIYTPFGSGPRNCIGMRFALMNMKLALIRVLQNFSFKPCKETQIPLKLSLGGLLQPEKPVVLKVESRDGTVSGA
Sequence of Cytochrome P450 2D6 (Homo sapiens) (P10635 whole entry, looked up): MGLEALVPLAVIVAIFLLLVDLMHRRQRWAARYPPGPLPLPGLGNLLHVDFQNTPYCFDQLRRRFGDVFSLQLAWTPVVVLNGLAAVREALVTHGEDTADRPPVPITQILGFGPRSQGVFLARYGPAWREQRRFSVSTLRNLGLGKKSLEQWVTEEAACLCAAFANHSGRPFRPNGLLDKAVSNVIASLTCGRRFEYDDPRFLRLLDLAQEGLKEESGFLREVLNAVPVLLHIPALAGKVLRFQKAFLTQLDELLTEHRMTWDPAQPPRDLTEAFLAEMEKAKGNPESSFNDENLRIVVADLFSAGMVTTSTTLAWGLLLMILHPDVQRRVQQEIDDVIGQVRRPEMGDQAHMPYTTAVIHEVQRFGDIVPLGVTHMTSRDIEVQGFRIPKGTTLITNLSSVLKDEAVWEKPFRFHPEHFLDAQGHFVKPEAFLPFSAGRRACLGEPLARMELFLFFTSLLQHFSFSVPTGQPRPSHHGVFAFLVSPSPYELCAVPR
Sequence of Cytochrome P450 2C9 (Homo sapiens) (P11712 whole entry, looked up): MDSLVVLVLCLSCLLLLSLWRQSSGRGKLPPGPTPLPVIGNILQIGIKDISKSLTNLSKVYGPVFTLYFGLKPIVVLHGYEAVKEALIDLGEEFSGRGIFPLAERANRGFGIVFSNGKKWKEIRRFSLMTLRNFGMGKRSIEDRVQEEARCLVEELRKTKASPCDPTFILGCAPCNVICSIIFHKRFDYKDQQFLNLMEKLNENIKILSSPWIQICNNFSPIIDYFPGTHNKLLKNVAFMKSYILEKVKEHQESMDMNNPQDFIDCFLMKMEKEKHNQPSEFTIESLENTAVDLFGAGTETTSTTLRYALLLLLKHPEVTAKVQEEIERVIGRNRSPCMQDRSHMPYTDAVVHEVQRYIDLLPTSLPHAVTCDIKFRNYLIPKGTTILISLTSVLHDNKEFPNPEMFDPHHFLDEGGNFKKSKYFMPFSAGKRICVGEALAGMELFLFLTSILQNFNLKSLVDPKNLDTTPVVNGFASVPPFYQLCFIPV

COC1(O[C@H]2CC[C@H]3[C@@H]4CC[C@H]5C[C@@H]6S[C@@H]6C[C@]5(C)[C@H]4CC[C@]23C)CCCC1
inactive: Potency [1]

CNC(C)CC1CCCC1 (centres undefined)
inactive: Potency [1]

CC[C@@]1([C@@H]2O[C@@H]([C@H]3O[C@@](O)(CO)[C@H](C)C[C@@H]3C)C[C@@H]2C)CC[C@H]([C@]2(C)CCC3(C[C@H](O)[C@@H](C)[C@@H]([C@@H](C)[C@@H](OC)[C@H](C)C(=O)O)O3)O2)O1 (some centres undefined)
active: Potency [3] 1.12 µM
inactive: Potency [2] | Potency [4]

C=C1CC[C@H](O)C/C1=C\C=C1/CCC[C@]2(C)[C@@H]([C@H](C)CCCC(C)C)CC[C@@H]12
inactive: Potency [2] | Potency [5] | Potency [6]

CNCC(=O)OCc1cccnc1N(C)C(=O)OC(C)[n+]1cnn(C[C@](O)(c2cc(F)ccc2F)[C@@H](C)c2nc(-c3ccc(C#N)cc3)cs2)c1 (some centres undefined)
inactive: Potency [2] | Potency [5] | Potency [4] | Potency [7]

CC[C@@]1(O)C(=O)OCc2c1cc1n(c2=O)Cc2cc3c([N+](=O)[O-])cccc3nc2-1
-97% [at 114 µM]: activity change, negative = inhibition [9]
inactive: Potency [2] | Potency [3] | Potency [7]
active: Potency [8] 0.0175 µM | Potency [10] 0.0221 µM

CCOc1ccc2c(c1)C(C)=CC(C)(C)N2
inactive: Potency [13] | Potency [2] | Potency [5] | Potency [4] | Potency [7]
active: Potency [11] 2 µM | Potency [12] 15.8 µM | Potency [14] 2.51 µM | Potency [10] 55.5 µM

CN(C)CC/C=C1\c2ccccc2CSc2ccccc21
inactive: Potency [5] | Potency [4] | Potency [15] | Potency [7]
active: Potency [2] 20 µM | Potency [9] 20 µM

CCC[C@H](NC(=O)[C@@H]1[C@H]2CCC[C@H]2CN1C(=O)[C@@H](NC(=O)[C@@H](NC(=O)c1cnccn1)C1CCCCC1)C(C)(C)C)C(=O)C(=O)NC1CC1
inactive: Potency [2] | Potency [5] | Potency [4] | Potency [7]
0.184%: activity change, negative = inhibition [9]

COC(=O)N[C@H](C(=O)N1CC2(CC2)C[C@H]1c1ncc(-c2ccc3c(c2)C(F)(F)c2cc(-c4ccc5nc([C@@H]6[C@H]7CC[C@H](C7)N6C(=O)[C@@H](NC(=O)OC)C(C)C)[nH]c5c4)ccc2-3)[nH]1)C(C)C
inactive: Potency [2] | Potency [5] | Potency [4] | Potency [7]

C=C(NC(=O)C(=C)NC(=O)c1csc(C2=N[C@H]3c4csc(n4)[C@H]4NC(=O)c5csc(n5)[C@H]([C@@](C)(O)[C@@H](C)O)NC(=O)[C@H]5CSC(=N5)C(=CC)NC(=O)[C@H]([C@@H](C)O)NC(=O)c5csc(n5)[C@]3(CC2)NC(=O)[C@H](C)NC(=O)C(=C)NC(=O)[C@H](C)NC(=O)[C@H](C(C)CC)N[C@@H]2C=Cc3c([C@H](C)O)cc(nc3[C@H]2O)C(=O)O[C@@H]4C)n1)C(N)=O (some centres undefined)
active: Potency [5] 20 µM | Potency [8] 3.41 µM
inactive: Potency [2] | Potency [4]

CC(C)(O)CNc1nc(Nc2ccnc(C(F)(F)F)c2)nc(-c2cccc(C(F)(F)F)n2)n1
inactive: Potency [2] | Potency [5] | Potency [4] | Potency [7]

CC(C)c1nc(CN(C)C(=O)N[C@@H](CCN2CCOCC2)C(=O)N[C@H](CC[C@H](Cc2ccccc2)NC(=O)OCc2cncs2)Cc2ccccc2)cs1
inactive: Potency [2] | Potency [5] | Potency [4] | Potency [7]

CN(C)C/C=C/C(=O)Nc1cc2c(Nc3ccc(F)c(Cl)c3)ncnc2cc1OC1CCOC1 (centres undefined)
active: Potency [2] 10 µM | Potency [3] 14.1 µM | Potency [4] 10 µM | Potency [9] 10 µM

CCOC(=O)Cc1ccc(-c2ccccc2)cc1
inactive: Potency [2] | Potency [5] | Potency [4]

CN(C(=O)/C=C/c1ccoc1)[C@@H]1CC[C@@]2(O)[C@H]3Cc4ccc(O)c5c4[C@@]2(CCN3CC2CC2)[C@H]1O5
inactive: Potency [2] | Potency [3] | Potency [4] | Potency [7] | Potency [9] | Potency [1]

CCN(CC)CCOC(=O)c1ccc(N)cc1Cl
inactive: Potency [2] | Potency [5] | Potency [4] | Potency [7]

CCCCCCCCCC(=O)OC1(c2ccc(Cl)cc2)CCN(CCCC(=O)c2ccc(F)cc2)CC1
inactive: Potency [2] | Potency [5] | Potency [4] | Potency [7]

N#Cc1c(N2C[C@@H]3NCCO[C@H]3C2)c(F)cc2c(=O)c(C(=O)O)cn(C3CC3)c12
inactive: Potency [2] | Potency [5] | Potency [4] | Potency [7]

COC[C@H]1C[C@@H](c2ncc(-c3ccc4c(c3)COc3cc5c(ccc6[nH]c([C@@H]7CC[C@H](C)N7C(=O)[C@@H](NC(=O)OC)C(C)C)nc65)cc3-4)[nH]2)N(C(=O)[C@H](NC(=O)OC)c2ccccc2)C1
active: Potency [8] 0.341 µM | Potency [10] 1.52 µM
inactive: Potency [2] | Potency [5] | Potency [4]
